Assay outcomes as filed in PubChem.
hcDAF-12 act – H. contortus DAF-12 activation, primary screen. HEK293 hcDAF-12 lit1-tk-luc reporter, luminescence; 0% DMSO, 100% Δ7-dafachronic acid. 370,000 compounds, 1.4% hits. activation, % at 6.8 µM;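 active = activation above the mean of all tested compounds plus 3 SD, cut at about 5.5% in these data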;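 note: 100% = response to 3 µM Δ7-dafachronic acid high control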
DAX1 inh-1 – inhibitors of human orphan nuclear receptor DAX1 (NR0B1). inhibition, % at 6.75 µM. HEK293 Gal4-DAX1 luciferase reporter, luminescence. AID 504766. 340,000 compounds, 0.99% hits. P51843;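 active = inhibition above the mean over all tested compounds plus 3 SD, cut at about 4.2% in these data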;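 note: 0% = DAX1-transfected cells with DMSO and 100% = empty-vector control cells with DMSO; inhibition shows as a rise in luminescence from relieved DAX1 repression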
Target sequence (P51843 207-470 limits assumed): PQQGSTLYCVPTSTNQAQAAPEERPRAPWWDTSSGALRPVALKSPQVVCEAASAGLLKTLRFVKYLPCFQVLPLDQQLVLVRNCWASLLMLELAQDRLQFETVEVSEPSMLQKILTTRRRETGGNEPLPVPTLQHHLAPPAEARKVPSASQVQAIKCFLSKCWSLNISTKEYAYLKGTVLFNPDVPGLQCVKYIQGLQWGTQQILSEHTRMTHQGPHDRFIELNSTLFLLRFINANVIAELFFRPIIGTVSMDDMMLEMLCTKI
ssDAF-12 act – activates DAF-12 receptor from parasite S. stercoralis; HEK293 ssDAF-12/GRIP1 lit1-tk-luc reporter, luminescence; % of 3 µM dafachronic acid response; activation, % at 6.8 µM; 370,000 compounds, 1% hits; AID 652126;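 active = activation above the mean over all tested compounds plus 3 SD, cut at about 0.9% in these data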;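 note: 0% = DMSO-only wells and 100% = 3 µM delta7-dafachronic acid wells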
DAX1 inh-2 – blocks DAX1 repression of SF-1 activated StAR promoter. AID 652010. inhibition, % at 6.8 µM. 370,000 compounds, 1.1% hits. HEK293T StAR-luciferase reporter, SF-1/DAX-1 repression relief;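 active = inhibition above the mean over all tested compounds plus 3 SD, cut at about 3.6% in these data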;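 note: 0% = DAX-1 cells with DMSO and 100% = cells lacking DAX-1 with DMSO; higher inhibition means more luminescence from relief of DAX-1 repression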
SMARCA2 activ – increases SMARCA2 function in MMTV reporter cells | activation, % at 9.1 µM | AID 652017 | 370,000 compounds, 1% hits | MG213 cells, MMTV-luciferase reporter, dexamethasone, overnight; in the data active = activation above about 7.8%;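 note: 0% = vehicle wells and 100% = reference activator wells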
hgDAF12 agonist – hgDAF-12 agonism, primary luciferase screen | HEK293 GAL4-hgDAF12 UAS-luciferase reporter, agonist luminescence; normalized to butyrate control | activation, % at 6.8 µM | 370,000 compounds, 1.8% hits | AID 687014;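 active = activation above a cutoff set at the mean of all screened compounds plus 3 SD, cut at about 10% in these data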;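 note: 0% = DMSO wells and 100% = sodium butyrate wells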
LXR ag – LXR-beta agonism as hcDAF-12 counter-screen; AID 743027; 3,400 tested, under 10 active; HEK293 Gal4-LXR tk-luc reporter, luminescence, 24 h; normalized: DMSO 0%, positive control 100%; activation, % at 6.8 µM; shares compounds with hcDAF-12 act;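 active = mean percent activation of the reporter above a cutoff set as the average over tested compounds plus their standard deviation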
hcDAF12 ag – confirmation of H. contortus DAF-12 agonists | AID 743032 | shares compounds with hcDAF-12 act | HEK293 hcDAF-12 lit1-tk-luc reporter, luminescence; % of Δ7-dafachronic acid response | activation, % at 6.8 µM | 3,400 compounds, 61% hits;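 active = mean activation across triplicate tests above the threshold derived from the earlier primary screen, cut at about 5.5% in these data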;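 note: 0% = DMSO only wells and 100% = 3 µM Δ7-dafachronic acid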
* marks the source's active call; other numbers are inactive results; nt = not tested or not shown. An excerpt weighted towards active compounds, which were near 4.8% of everything screened.

SMILES	hcDAF-12 act	DAX1 inh-1	ssDAF-12 act	DAX1 inh-2	SMARCA2 activ	hgDAF12 agonist	LXR ag	hcDAF12 ag
Cc1cccc(NC(=O)CSc2nnc(-c3n[nH]c4ccccc34)o2)c1	-1	-1	-1	0	1	2	nt	nt
Cc1csc(NC(=O)CSc2sc3c(O)cc(=O)[nH]c3c2C#N)n1	6.6*	-1	0	0	0	0	0	3
Cc1cccc(N2CN=c3s/c(=C\c4ccccn4)c(=O)n3C2)c1	10*	1	1	0	-1	0	0	0
Cc1ccc(N/N=C2\CS(=O)(=O)N(C)c3ccsc32)cc1	10*	11*	1.2*	1	1	8	0	8.7*
O=C(CSCC(=O)Nc1nc(-c2ccc3c(c2)OCO3)cs1)Nc1nccs1	8.4*	-1	-1	1	2	9	0	-1
O=S1(=O)CC2c3ccccc3CCN2CN1CCc1ccccc1 (stereo unspecified)	-1	nt	-1	0	-3	0	nt	nt
O=C(O)c1cccc(N2C(=O)c3ccc4c5c(ccc(c35)C2=O)C(=O)N(c2cccc(C(=O)O)c2)C4=O)c1	0	4	-1	0	-2	-2	nt	nt
COC(=O)[C@H](Cc1ccccc1)NP(=O)(OC)[C@@H](C)NC(=O)OCc1ccccc1 (stereo partly specified)	-5	nt	-1	0	-1	-2	nt	nt
Cc1ccc2nc(-c3ccccn3)[nH]c2c1	8.7*	-2	1	2	3	10	1	5
O=C1CCOc2cc(OCc3ccccc3)ccc21	9.2*	1	0	3	2	12*	2	6.2*
Cc1cc(NS(=O)(=O)c2ccc(NC(=O)CSc3nnc(-c4ccncc4)n3Cc3ccco3)cc2)nc(C)n1	-1	nt	-1	0	-5	1	nt	nt
O=C(c1ccccc1)C1Oc2ccccc2C2CC(c3cccs3)=NN12 (stereo unspecified)	8.3*	4	-1	2	3	7	0	3
Cc1ccc2nc(-c3cc(N)cc(N)c3)oc2c1	-2	-3	-2	1	-5	-4	nt	nt
COc1cccc2sc(Nc3nnc(-c4ccc(F)cc4)o3)nc12	7.8*	0	0	-1	4	4	0	4
Cc1ccc(N=Nc2cc(C)ccc2O)c(C)c1	1	-2	0	1	2	2	nt	nt
NC(=O)[C@@H]1[C@@H]2C(=O)N(c3ccc(F)cc3)C(=O)[C@@H]2[C@H]2C=Cc3ccccc3N21	7.5*	nt	0	0	-2	1	0	5
CCOC(=O)c1[nH]c2ccccc2c1NC(=O)CC(C)(C)C	6.8*	-1	0	0	-1	5	0	5
C(=C\c1ccco1)/c1nc2ccccc2[nH]1	7.3*	-1	0	2	1	9	1	9.4*
C=CCNC(=S)Nc1c(C(=O)OC)[nH]c2cc(OC)ccc12	9.7*	1	1	1	4	7	1	7.5*
CCOC(=O)CC[C@@H]1CC[C@]2(CCCN(C(=O)c3ccccc3)C2)O1	1	nt	-1	1	-4	-2	nt	nt
COC(=O)CCC[C@H](C)[C@@H](NS(=O)(=O)c1ccc(C)cc1)C(C)(C)C	-2	nt	-2	0	-4	-2	nt	nt
COc1ccc2c(c1OC)C(=O)N1c3ccccc3SC21 (stereo unspecified)	8.8*	2	1	2	5	12*	1	7.5*
CC(C)C[C@H]1COc2cccc(F)c2S(=O)(=O)N1Cc1cn(CCC2OCCO2)nn1	-3	nt	-2	1	-2	-2	nt	nt
CC(=O)Nc1cccc(C(=O)N/N=C/c2c[nH]c3ccccc23)c1	8.5*	1	0.9*	0	2	9	0	4
CC(=O)Nc1ccc(NC(=O)CSc2ccc(C)cc2)cc1	-1	0	-1	0	4	1	nt	nt
SMILES	hcDAF-12 act	DAX1 inh-1	ssDAF-12 act	DAX1 inh-2	SMARCA2 activ	hgDAF12 agonist	LXR ag	hcDAF12 ag
COC(=O)[C@]12C[C@H](CC(=O)NCCC(C)C)C(=O)N(CCC3=CCCCC3)C1=C[C@H](COCc1ccccc1)O[C@@H]2C	-1	nt	-1	1	-6	-8	nt	nt
CN(C(=O)COc1cc(=O)n(C)c2ccccc12)c1ccc(Br)cc1	6.8*	1	0	0	-1	1	0	3
CCN1CCCC1CNC(=O)c1cc2ccc(OC)cc2[nH]1 (stereo unspecified)	6.6*	0	0	1	3	3	0	2
CCOC(=O)C1=CCN(S(=O)(=O)c2ccc(F)cc2)C1c1ccccc1 (stereo unspecified)	7.7*	nt	-2	0	-5	-1	0	1
CCOC(=O)N1CCN(C(=O)CSc2nc3c([nH]c4ccccc43)c(=O)n2CC)CC1	8.3*	0	0	-5	1	1	0	1
Nc1cccn2c(-c3ccc(Cl)c(Cl)c3)cnc12	9.5*	3	1.1*	4.0*	6	10	1	13*
COC(=O)c1[nH]c2cc(OC)ccc2c1NC(=O)c1c(F)cccc1F	-2	0	-2	-1	-1	1	nt	nt
COc1ccc2c(c1)CCCN2C(=O)C1CCCN(S(=O)(=O)c2ccc(C)c(C)c2)C1 (stereo unspecified)	-4	nt	-2	-2	-7	-4	nt	nt
O=C(NNC(=O)c1ccc(Cl)cc1Cl)c1ccncc1	0	-1	0	0	-2	2	nt	nt
O=S(=O)(N[C@@H]1CCCC[C@@H]1N1CCOCC1)c1ccc(Cl)cc1	-2	nt	-2	nt	nt	-1	nt	nt
CCOC(=O)N[C@H](C(=O)N1CCC[C@H]1C(=O)NC1CCCC1)c1ccccc1	-1	nt	-1	1	0	-2	nt	nt
COc1ccc(-n2c(=S)[nH]c3c(oc4ccccc43)c2=O)cc1	0	0	-1	0	-1	0	nt	nt
Cc1ccc(NC(=O)C2COc3ccccc3O2)nc1 (stereo unspecified)	9.5*	2	1	3	4	12*	1	9.4*
C/C(=N\Nc1ccc(S(N)(=O)=O)cc1[N+](=O)[O-])c1ccccc1O	0	1	-1	-1	-2	-2	nt	nt
